Test results: PubChem BioAssay (Tox21)
Results filed as inconclusive are left out. Entries that show only a call come without a potency. Activity calls are given as the source filed them. Unless noted, the call rests on the fitted dose curve.

Tests used:
[1] = Nuclear factor erythroid 2-related factor 2/antioxidant responsive element (Nrf2/ARE) small molecule agonists: luciferase reporter gene qHTS assay in human keratinocytes (AID 1919969); further: nearly all actives have a fitted effect of over 35% in size; further: potency means the concentration at half of the fitted maximal effect
[2] = target: KiSS-1 receptor (Homo sapiens) (UniProt Q969F8); test: Human kisspeptin (KISS1R) small molecule agonists, calcium flux assay in KISS1R-HEK293 cells (AID 1920064; active means well fitted activation curve with a large enough effect in the repeat runs)
How it was run: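 Measures KISS1R agonism through calcium-sensitive dye fluorescence in stably transfected HEK293 cells, read for 3 min after pin-tool compound delivery; 15-point titrations in triplicate.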

[3] = G protein-coupled receptor (GPCR) small molecule agonists, calcium flux assay: HEK293 wild type cell line counter screen (AID 1920065); further: potency means the concentration at half of the fitted maximal effect
How it was run: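 Readout: fluorescence at 480 nm excitation/540 nm emission, sampled at 1 s intervals for 3 min. Cells had been cultured 18 h, then dye-loaded 1 h at 37 C before compound or ATP addition.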

[4] = p53 small molecule agonists, cell-based qHTS assay with human liver microsomes (AID 1963577);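 further: p53 response element beta-lactamase reporter cells with liver microsomes plus NADPH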
How it was run: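 In this qHTS, p53 response-element beta-lactamase cells receive test compound together with a microsome/NADPH activating system (0.5 mg/mL final each) and are incubated 16 h at 37 C before LiveBLAzer fluorescence detection.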

[5] = p53 small molecule agonists, cell-based qHTS assay with rat liver microsomes (AID 1963578)
How it was run: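 Agonist mode in p53RE-bla reporter cells, with compounds co-incubated 16 h at 37 C alongside 0.5 mg/mL rat liver microsomes and 0.5 mg/mL NADPH (final), followed by a 2 h LiveBLAzer detection step.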

[6] = p53 small molecule agonists, cell-based qHTS assay with human liver microsomes: qHTS cell viability counter screen (AID 1963579); further: nearly all actives have a fitted effect of over 45% in size
How it was run: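 Metabolically activated exposure: compounds, human liver microsomes and NADPH (0.5 mg/mL final apiece) were added to p53RE-bla cells seeded 5 h earlier, left 16 h at 37 C, and then assessed for viability by CellTiter-Glo luminescence.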

[7] = p53 small molecule agonists, cell-based qHTS assay with rat liver microsomes: qHTS cell viability counter screen (AID 1963580); further: nearly all actives have a fitted effect of over 45% in size
How it was run: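 p53RE-bla HCT-116 cells (4,000/well) rested 5 h at 37 C, then given Tox21 compounds in DMSO with rat liver microsomes (0.5 mg/mL final) plus NADPH (0.5 mg/mL final) for 16 h at 37 C. Viability read by CellTiter-Glo luminescence after 30 min at room temperature.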

[8] = target: 5-hydroxytryptamine receptor 2A (Homo sapiens) (UniProt P28223); test: 5-hydroxytryptamine receptor 2A (HTR2A) small molecule antagonists, cell-based qHTS assay (AID 1963586); further: nearly all actives have a fitted effect of over 45% in size; further: potency means the concentration at half of the fitted maximal effect
How it was run: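 Antagonist-mode intracellular calcium assay: DOI (4 nM) added after 5 min compound pre-incubation at room temperature to dye-loaded HTR2A-CHO cells. Fluorescence followed for 3 min, sampled every second.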

[9] = target: 5-hydroxytryptamine receptor 2A (Homo sapiens) (UniProt P28223); test: 5-hydroxytryptamine receptor 2A (HTR2A) small molecule agonists, cell-based qHTS assay (AID 1963587); further: nearly all actives have a fitted effect of over 30% in size; further: potency means the concentration at half of the fitted maximal effect
How it was run: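 HTR2A-CHO cells, plated 18 h at 37 C/5% CO2, dye-loaded 1 h at 37 C; compounds in DMSO added by pin tool (agonist mode). Intracellular calcium flux read as kinetic fluorescence on FDSS over 2 min at 1 s intervals.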

[10] = target: Muscarinic acetylcholine receptor M1 (Homo sapiens) (UniProt P11229); test: Cholinergic receptor muscarinic 1 (CHRM1) small molecule antagonists, cell-based qHTS assay (AID 1963588); further: nearly all actives have a fitted effect of over 40% in size; further: potency means the concentration at half of the fitted maximal effect
How it was run: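 CHRM1-CHO calcium-flux assay, antagonist mode. Cells were seeded 18 h, dye-loaded 1 h at 37 C and given compound for 5 min at RT, then acetylcholine was added at 50nM. FDSS fluorescence was read 3 min; 15 concentrations, three runs.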

[11] = target: Muscarinic acetylcholine receptor M1 (Homo sapiens) (UniProt P11229); test: Cholinergic receptor muscarinic 1 (CHRM1) small molecule agonists, cell-based qHTS assay (AID 1963589); further: nearly all actives have a fitted effect of over 35% in size; further: potency means the concentration at half of the fitted maximal effect
How it was run: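 Each compound was tested at 15 concentrations across three independent runs on dye-loaded CHO cells stably expressing human CHRM1, reading intracellular calcium fluorescence kinetically at 1 sec intervals.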

[12] = cAMP Responsive Elements (CRE) small molecule agonists, cell-based qHTS assay (AID 1963590); further: potency means the concentration at half of the fitted maximal effect
How it was run: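 Cell line: CRE-bla HEK 293T; medium DMEM/10% dialyzed FBS/0.1 mM NEAA/1 mM pyruvate/25 mM HEPES; 3 h compound exposure; beta-lactamase FRET readout after 2 h substrate loading at RT.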

[13] = target: Beta-2 adrenergic receptor (Homo sapiens) (UniProt P07550); test: Adrenergic beta2 receptor (ADRB2) small molecule antagonists, cell-based qHTS assay (AID 1963592); further: series mostly up to about 92 µM; nearly all actives have a fitted effect of over 50% in size
How it was run: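 Cells (CHO, stable ADRB2 overexpression) incubated 18-20hr at 37C; compounds added from DMSO; agonist mix (1nM isoproterenol, 100uM IBMX, 25uM Ro-20-1724) added; 0.5hr RT; d2-cAMP and anti-cAMP-cryptate added; 1hr RT; 665/615 nm read.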

[14] = target: D(2) dopamine receptor (Homo sapiens) (UniProt P14416); test: Dopamine D2 receptor (DRD2) small molecule antagonists, cell-based qHTS assay (AID 1963595; active means well fitted inhibition curve with a large enough effect in the signal ratio in the repeat runs, with a control signal flat; the % refers to the signal ratio; further: potency means the concentration at half of the fitted maximal effect)
How it was run: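 DRD2-HEK293; 0.1 mM Ro20-1724; cpd 10 min RT; NKH477 200 nM + quinpirole 12 nM, 30 min RT; HTRF cAMP (cAMP-d2/anti-cAMP cryptate), 665/620 nm ratio after 1 h.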

[15] = target: Gonadotropin-releasing hormone receptor (Homo sapiens) (UniProt P30968); test: Human gonadotropin-releasing hormone receptor (GnRHR) small molecule agonists, calcium flux assay in GnRHR-HEK293 cells (AID 1920063); further: nearly all actives have a fitted effect of over 35% in size; further: potency means the concentration at half of the fitted maximal effect
How it was run: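 Fluorescence kinetics (480 nm excitation, 540 nm emission; 3 min, 1 s steps) report calcium mobilisation in human GnRHR-HEK293 cells in agonist mode. Dye incubation: 1 h, 37 C.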

[16] = target: D(2) dopamine receptor (Homo sapiens) (UniProt P14416); test: Dopamine D2 receptor (DRD2) small molecule agonists, cell-based qHTS assay (AID 1963594); further: nearly all actives have a fitted effect of over 35% in size
How it was run: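 HEK293 cells stably expressing DRD2 were cultured 24 h at 37 C, then given Ro20-1724 (0.1 mM final) and compounds for 10 min at room temperature. NKH477 (200nM) was then added for 30 min. cAMP was read by HTRF.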

[17] = p53 small molecule agonists, cell-based qHTS assay: qHTS cell viability counter screen (AID 1963581); further: nearly all actives have a fitted effect of over 45% in size
How it was run: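 In the same plates used for the p53 bla reporter, HCT-116 cells given compounds for 16 h at 37 C received CellTiter-Glo; luminescence was recorded 30 min later at room temperature.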

[18] = p53 small molecule agonists, cell-based qHTS assay (AID 1963582; active means well fitted activation curve with a large enough effect in the signal ratio in the repeat runs, not every such curve was filed as active; the % refers to the signal ratio)
How it was run: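 Compounds are pin-transferred in DMSO onto p53RE-bla cells and incubated 16 h at 37 C. The B/G FRET beta-lactamase substrate is then applied for 2 h at RT and fluorescence recorded.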

[19] = cAMP Responsive Elements (CRE) small molecule antagonists, cell-based qHTS assay (AID 1963591; active means well fitted inhibition curve with a large enough effect in the signal ratio in the repeat runs, not every such curve was filed as active; the % refers to the signal ratio)
How it was run: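 Inhibition of NKH477-driven (0.25 uM final) CRE-beta-lactamase signal in HEK293T cells, 3 h compound exposure at 37 °C, detected by FRET substrate fluorescence.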

[20] = target: Beta-2 adrenergic receptor (Homo sapiens) (UniProt P07550); test: Adrenergic beta2 receptor (ADRB2) small molecule agonists, cell-based qHTS assay (AID 1963593);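 further: CHO cells stably overexpressing human ADRB2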
How it was run: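 CHO cells stably over-expressing ADRB2 were plated overnight at 37C, then dosed with compounds plus a stimulation mix containing 100uM IBMX and 25uM Ro-20-1724 for 0.5hr at room temperature. cAMP was measured by HTRF competition, 1hr.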

Chain of Gonadotropin-releasing hormone receptor (Homo sapiens) (P30968 whole entry, looked up): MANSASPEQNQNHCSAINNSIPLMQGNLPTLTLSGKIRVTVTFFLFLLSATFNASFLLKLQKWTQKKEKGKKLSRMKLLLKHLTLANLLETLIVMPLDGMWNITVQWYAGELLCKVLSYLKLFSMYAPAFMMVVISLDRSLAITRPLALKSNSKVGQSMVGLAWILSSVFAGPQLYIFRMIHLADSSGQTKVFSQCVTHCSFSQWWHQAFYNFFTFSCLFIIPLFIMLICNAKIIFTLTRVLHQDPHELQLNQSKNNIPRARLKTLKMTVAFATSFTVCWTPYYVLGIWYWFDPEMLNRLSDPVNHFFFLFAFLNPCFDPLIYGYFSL
Chain of KiSS-1 receptor (Homo sapiens) (Q969F8 whole entry, looked up): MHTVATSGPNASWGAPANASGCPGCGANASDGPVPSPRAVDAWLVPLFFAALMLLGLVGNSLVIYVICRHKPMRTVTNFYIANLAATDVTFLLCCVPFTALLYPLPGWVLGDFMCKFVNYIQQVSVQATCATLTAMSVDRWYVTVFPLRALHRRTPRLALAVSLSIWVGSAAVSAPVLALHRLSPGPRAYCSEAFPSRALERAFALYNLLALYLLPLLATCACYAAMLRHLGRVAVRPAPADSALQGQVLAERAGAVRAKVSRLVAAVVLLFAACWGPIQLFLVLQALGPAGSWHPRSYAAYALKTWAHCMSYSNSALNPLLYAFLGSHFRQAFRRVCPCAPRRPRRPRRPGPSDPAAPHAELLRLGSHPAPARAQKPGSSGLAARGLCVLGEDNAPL
Chain of 5-hydroxytryptamine receptor 2A (Homo sapiens) (P28223 whole entry, looked up): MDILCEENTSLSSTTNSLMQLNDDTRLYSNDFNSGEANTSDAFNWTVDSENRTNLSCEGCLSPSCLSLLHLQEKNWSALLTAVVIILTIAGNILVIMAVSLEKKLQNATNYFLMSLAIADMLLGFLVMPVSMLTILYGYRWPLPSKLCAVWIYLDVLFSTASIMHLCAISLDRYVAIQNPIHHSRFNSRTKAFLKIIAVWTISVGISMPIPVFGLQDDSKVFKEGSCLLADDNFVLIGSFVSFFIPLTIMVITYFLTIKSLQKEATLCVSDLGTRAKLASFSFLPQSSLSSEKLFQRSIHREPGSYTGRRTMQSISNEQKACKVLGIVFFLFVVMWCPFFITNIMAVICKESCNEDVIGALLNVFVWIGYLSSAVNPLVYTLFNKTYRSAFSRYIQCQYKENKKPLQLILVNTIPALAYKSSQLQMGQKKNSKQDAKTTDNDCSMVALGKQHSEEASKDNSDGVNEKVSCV
Chain of Beta-2 adrenergic receptor (Homo sapiens) (P07550 whole entry, looked up): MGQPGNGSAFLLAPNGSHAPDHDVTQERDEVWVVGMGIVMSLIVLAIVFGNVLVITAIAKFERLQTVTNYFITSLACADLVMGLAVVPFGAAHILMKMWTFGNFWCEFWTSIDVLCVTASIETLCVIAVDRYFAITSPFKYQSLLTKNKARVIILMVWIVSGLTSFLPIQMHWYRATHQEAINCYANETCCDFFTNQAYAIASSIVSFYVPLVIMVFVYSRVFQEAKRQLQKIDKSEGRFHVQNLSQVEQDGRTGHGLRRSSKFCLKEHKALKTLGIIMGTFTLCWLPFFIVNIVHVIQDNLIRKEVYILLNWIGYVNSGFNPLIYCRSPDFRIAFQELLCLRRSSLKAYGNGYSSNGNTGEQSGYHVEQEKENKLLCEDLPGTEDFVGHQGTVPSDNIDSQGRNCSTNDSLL
Chain of D(2) dopamine receptor (Homo sapiens) (P14416 whole entry, looked up): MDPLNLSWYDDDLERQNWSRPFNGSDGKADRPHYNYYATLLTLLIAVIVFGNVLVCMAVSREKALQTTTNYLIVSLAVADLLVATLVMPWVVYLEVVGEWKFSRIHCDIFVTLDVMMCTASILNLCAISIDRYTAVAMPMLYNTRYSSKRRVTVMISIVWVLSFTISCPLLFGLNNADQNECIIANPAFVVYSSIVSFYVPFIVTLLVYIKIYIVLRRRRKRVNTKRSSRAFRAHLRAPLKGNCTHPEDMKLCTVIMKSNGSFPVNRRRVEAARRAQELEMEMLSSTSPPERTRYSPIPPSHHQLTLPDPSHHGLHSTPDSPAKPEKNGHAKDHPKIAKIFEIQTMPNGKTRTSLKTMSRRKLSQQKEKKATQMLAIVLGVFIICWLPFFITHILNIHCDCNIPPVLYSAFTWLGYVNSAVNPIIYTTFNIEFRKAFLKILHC
Chain of Muscarinic acetylcholine receptor M1 (Homo sapiens) (P11229 whole entry, looked up): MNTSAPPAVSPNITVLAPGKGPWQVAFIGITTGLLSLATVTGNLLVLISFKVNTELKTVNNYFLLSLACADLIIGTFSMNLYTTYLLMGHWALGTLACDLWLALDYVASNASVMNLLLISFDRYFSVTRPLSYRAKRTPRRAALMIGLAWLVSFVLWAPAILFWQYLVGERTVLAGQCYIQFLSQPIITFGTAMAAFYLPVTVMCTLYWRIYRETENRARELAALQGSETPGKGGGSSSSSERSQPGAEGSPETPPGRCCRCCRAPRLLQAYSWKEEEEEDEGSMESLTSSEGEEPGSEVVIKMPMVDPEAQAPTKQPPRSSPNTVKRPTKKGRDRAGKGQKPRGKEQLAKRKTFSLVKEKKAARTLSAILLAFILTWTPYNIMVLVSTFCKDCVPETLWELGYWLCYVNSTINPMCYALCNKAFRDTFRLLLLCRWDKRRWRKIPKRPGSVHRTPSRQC

Structure (SMILES)	Potency [1]	Potency [2]	Potency [3]	Potency [4]	Potency [5]	Potency [6]	Potency [7]	Potency [8]	Potency [9]	Potency [10]	Potency [11]	Potency [12]	Potency [13]	Potency [14]	Potency [15]	Potency [16]	Potency [17]	Potency [18]	Potency [19]	Potency [20]
CC(C)=CCNc1ncnc2c1ncn2[C@@H]1O[C@H](CO)[C@@H](O)[C@H]1O	7.5 µM (active)	inactive	inactive	inactive	inactive	inactive	inactive	inactive	inactive	inactive	inactive	11.9 µM (active)	inactive	9.44 µM (active)						
Nc1ccc2c3c(cccc13)-c1ccccc1-2	inactive		39.3 µM (active)			inactive	inactive			inactive	49.5 µM (active)		inactive		35.1 µM (active)	inactive				
CCC(C)(C)c1cc(O)c(C(C)(C)CC)cc1O	4.86 µM (active)	inactive	inactive	inactive	inactive	inactive	inactive		4.9 µM (active)	inactive	inactive	inactive	inactive	inactive		inactive	inactive	inactive	inactive	inactive
CC(O)C#CC(C)O (stereo not given)	21.5 µM (active)	inactive	inactive	inactive	inactive		inactive	inactive	inactive	inactive	inactive	inactive	inactive	inactive		inactive			inactive	
CCC(C)n1ncn(-c2ccc(N3CCN(c4ccc(OC[C@H]5CO[C@](Cn6cncn6)(c6ccc(Cl)cc6Cl)O5)cc4)CC3)cc2)c1=O (stereo not given in full)	inactive	inactive	inactive		inactive	inactive	inactive					inactive	inactive	inactive		inactive	inactive	inactive	inactive	inactive
C=Cc1ccc(S(=O)(=O)O)cc1	inactive	inactive	inactive	inactive	inactive	inactive	inactive	inactive	inactive	inactive	inactive	inactive	inactive	inactive		inactive	inactive	inactive		
O=S(=O)(c1ccc(OCc2ccccc2)cc1)c1ccccc1O	inactive	inactive	inactive	inactive	inactive			0.594 µM (active)	inactive	inactive	inactive			61.1 µM (active)		inactive	inactive		inactive	
CNC(=S)NC	inactive	inactive	inactive	inactive	inactive	inactive	inactive	inactive	inactive	inactive	inactive		inactive	inactive		inactive				inactive
CCC1=C[C@@H]2CN(C1)Cc1c([nH]c3ccccc13)[C@@](C(=O)OC)(c1cc3c(cc1OC)N(C)[C@H]1[C@@](O)(C(=O)OC)[C@H](OC(C)=O)[C@]4(CC)C=CCN5CC[C@]31[C@@H]54)C2	0.376 µM (active)		inactive										inactive	inactive	inactive	inactive				
CCOC(=O)COc1ccc2c(c1)CC(NCC(O)c1cccc(Cl)c1)CC2 (stereo not given)	inactive	inactive	inactive	inactive	inactive	inactive		inactive	31.2 µM (active)		inactive						inactive			inactive
O=C(O)COC(=O)Cc1ccccc1Nc1c(Cl)cccc1Cl	inactive	inactive	inactive		inactive	inactive	inactive					inactive	inactive	inactive		inactive	inactive	inactive	inactive	inactive
CN1CCN(CCC(=O)N2c3ccccc3Sc3ccc(C(F)(F)F)cc32)CC1	inactive	inactive	inactive	inactive	inactive		inactive	4.1 µM (active)		0.146 µM (active)	inactive			inactive		inactive				
CC(CN)CC(C)(C)CCN (stereo not given)	inactive	inactive	inactive	inactive	inactive	inactive	inactive	inactive	inactive	10.8 µM (active)			inactive	inactive		inactive	inactive			
Cc1ccc(O)c(C(=O)c2ccccc2)c1	inactive		inactive				inactive		inactive	inactive	inactive		inactive	inactive	inactive	inactive	inactive			inactive
O=C(Nc1cccc([N+](=O)[O-])c1)c1cc2ccccc2cc1O	61.1 µM (active)	inactive	inactive	inactive	inactive		inactive	inactive	inactive		inactive		inactive			inactive	inactive			
